Legend:
Assay in all cases: PBM binding z-score (relative to random genomic background probes); higher = stronger binding; sequences stand for … in GC…GCGATTGACAGCGTAGAATGAAGG
[1] = system: PPARg:RXRa DBDmut IVT, anti-RXR (DBD mutation: RXRa K156A/R161A, NR concentration 270 nM, RXRa partner concentration 90 nM)
Outline: (§1)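 Probes were double-stranded and carried 34-nt variable regions with direct-repeat seeds, single-nucleotide variants, half-site ablations and random human genomic background sequences, printed on custom Agilent 4×180K protein-binding microarrays. Arrays were incubated 1 h with ligand-free nuclear receptor dimers in PBS pH 7.4, 2% milk, 0.02% Triton X-100, 1 mM DTT, 0.2 mg/mL BSA and 0.4 mg/ml salmon testes DNA. Antibodies against each partner (one per run) detected binding, and scanned fluorescence was regression-normalized. Binding z-scores use the random background probes as reference.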

[2] = system: PPARg:RXRa IVT, anti-PPARg (NR concentration 270 nM, RXRa partner concentration 90 nM)
Outline: as §1

[3] = system: PPARg DBDmut:RXRa IVT, anti-PPARg (DBD mutation: PPARg1 K132A/R137A, NR concentration 270 nM, RXRa partner concentration 90 nM)
Outline: as §1

[4] = system: PPARg DBDmut IVT, anti-PPARg (DBD mutation: PPARg1 K132A/R137A, NR concentration 270 nM)
Outline: as §1

[5] = system: PPARg homodimer (NR concentration 180 nM)
Outline: as §1

[6] = system: PXR:RXRa (NR concentration 270 nM, RXRa partner concentration 90 nM)
Outline: as §1

[7] = system: PXR homodimer (NR concentration 270 nM)
Outline: as §1

[8] = system: RARa:RXR (NR concentration 270 nM, RXRa partner concentration 90 nM)
Outline: as §1

[9] = system: RARa homodimer (NR concentration 270 nM)
Outline: as §1

[10] = system: RARb:RXRa (NR concentration 270 nM, RXRa partner concentration 90 nM)
Outline: as §1

[11] = system: RARb homodimer (NR concentration 270 nM)
Outline: as §1

[12] = system: RARg:RXRa (NR concentration 270 nM, RXRa partner concentration 90 nM)
Outline: as §1

[13] = system: RARg homodimer (NR concentration 270 nM)
Outline: as §1

[14] = system: RXRa DBDmut IVT, anti-RXR (DBD mutation: RXRa K156A/R161A, NR concentration 90 nM)
Outline: as §1

[15] = system: RXRa homodimer (NR concentration 180 nM)
Outline: as §1

[16] = system: THRa:RXRa (NR concentration 90 nM, RXRa partner concentration 90 nM)
Outline: as §1

[17] = system: THRa homodimer (NR concentration 90 nM)
Outline: as §1

[18] = system: VDR:RXRa (NR concentration 270 nM, RXRa partner concentration 90 nM)
Outline: as §1

[19] = system: VDR homodimer (NR concentration 270 nM)
Outline: as §1

Sequence	PBM binding z-score [1]	PBM binding z-score [2]	PBM binding z-score [3]	PBM binding z-score [4]	PBM binding z-score [5]	PBM binding z-score [6]	PBM binding z-score [7]	PBM binding z-score [8]	PBM binding z-score [9]	PBM binding z-score [10]	PBM binding z-score [11]	PBM binding z-score [12]	PBM binding z-score [13]	PBM binding z-score [14]	PBM binding z-score [15]	PBM binding z-score [16]	PBM binding z-score [17]	PBM binding z-score [18]	PBM binding z-score [19]
TCATATAGGGAAACAGGTGAAAGTCCGTAAGTTA	3.73	2.71	0.703	0.846	1.02	0.713	0.608	0.541	1.28	0.516	0.562	0.344	0.215	1.66	0.796	0.537	0.314	0.918	-0.0866
ATCTCTAGGTAGAGATAGTTCAGTGAATGCAAAT	-0.289	0.0847	0.624	0.987	0.293	0.338	0.253	0.641	0.194	0.242	0.368	0.166	0.357	-0.163	0.115	0.148	-0.22	0.159	0.338
ACTATTAGTTGAGATGAGGGCAACCGATAGGTTG	0.105	0.33	1.25	0.632	0.972	1.35	0.727	0.676	1.33	1.22	1.05	0.932	0.979	0.642	0.671	2.84	0.833	0.654	1.18
ACCATTAGTTGACTTAGGGCAACCGATACGACGC	0.771	0.653	0.856	-0.189	0.706	0.147	0.618	0.916	0.526	0.973	1.34	0.733	0.851	0.744	0.478	1.61	0.915	0.475	0.163
CCTTACGTGTCACTGACAGGTTATAGCATTTGGA	2.18	1.32	0.83	1.13	1.53	0.903	0.611	1.21	1.67	1.19	1.37	1.71	1.21	0.934	0.941	0.816	0.847	0.871	0.842
TGTCGGAGGACACGAAAGGTCAGAGCTCGACATC	-0.0424	1.74	0.729	-0.228	2.53	4.04	0.82	4.12	1.52	4.31	4.55	4.97	5.76	-0.334	4.22	3.78	1.3	3.34	1.38
GTGCCAAGGTGAATAGGTCGTTGATGAGTAGGCG	2.01	2.66	0.113	-0.755	1.02	0.425	0.19	1.38	0.262	2.09	1.92	2.61	1.46	-0.262	1.55	1.72	0.56	0.576	-0.115
TCGAGTAGGTTGGTCGGGGCATTCAGCCAACATA	0.51	-0.219	-0.384	-1.1	-0.0818	0.102	-0.155	0.0862	-0.932	0.117	0.0867	-0.467	-0.483	-0.0758	-0.429	0.33	0.0385	0.314	0.0879
GCTAGTTGGTAAGTAAAAGGTCACACACCGGTCG	0.354	3.04	-0.0152	0.693	5.08	5.18	1.13	6.32	2.74	4.08	5.2	4.96	4.06	0.677	4.99	3.48	1.73	3.82	1.63
ATCTCTAGGTAAAAGTTCAGTGATTCCCGAGGAT	2.14	3.78	1.64	0.678	1.31	1.97	1.49	1.61	0.97	2.32	2.44	1.69	2.11	0.773	1.47	1.2	0.435	1.05	1.8
CGTCAAAGTTCAAGGTAACGAAACAGAAAGCAGC	0.745	2.29	0.604	0.231	3.5	3.94	2.79	3.53	1.57	5.11	3.67	5.6	6.29	4.46	5.13	2.9	0.933	3.7	2.99
CGCACTAGGTCAAGGACAGTGAATCTCCGCACGC	8.02	7.89	1.21	0.566	1.2	1.15	0.0235	1.92	0.00773	3.92	3.34	3.82	4.48	1.72	2.63	3.03	2.15	1.28	0.387
CCGACTGGGGCAGAAAGGTTACCATTCCATCCGG	1.94	1.83	-1	-1.28	0.284	0.744	-0.202	1.33	0.0232	1.52	1.92	1.35	1	-0.71	1.3	0.555	-0.451	0.567	-0.34
GATACAGGCTCAAGGCCAGAGTACGCGTATTGAT	-0.731	-0.511	-0.646	-1.16	-1.02	-0.534	0.0448	-0.806	-0.764	-0.0838	-0.491	-0.284	0.128	-0.619	-0.27	-0.479	-0.602	-0.543	-0.14
TTACCAAGGTGAAAGGTCGTAGATGCACGCCTTG	2.23	5.05	1.07	0.00894	2.17	4.04	0.0928	5.82	-0.336	3.31	2.48	4.5	2.1	-0.0824	6.49	3.42	0.581	3.04	0.0396
